Only some compounds are listed: those with a hit (about 8.7% of all), similar ones and a draw of the others.
Vaccinia Venus = vaccinia inhibition (Venus reporter). Vaccinia virus Venus reporter expression, fluorescence. Potency, µM (top dose mostly 36.5 µM), hits mostly inhibitors. actives 0.46% (n = 330,000). AID 720580; calls by dose curve; tested in A549 cells; note: nearly all actives have a fitted effect of over 30% in size
Pf growth 96h = P. falciparum growth inhibition at 96 hour, primary screen for plastid delayed-death inhibitors; P. falciparum luciferase reporter growth, 96 h; Potency, µM (highest dose often 28.7 µM), usual class: inhibitors; actives 6.9% (n = 320,000); AID 504834
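Readout is luminescence from an integrated firefly luciferase in P. falciparum. Red cells, 2% hematocrit and 0.05% parasitemia final, were cultured with compound through two parasite generations (96 hours) at 37 C, 5% CO2.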
Pf growth 48h = P. falciparum growth inhibition at 48 hours (one generation); P. falciparum luciferase growth in erythrocytes, 48 h; AID 504832; actives 5.9% (n = 310,000); Potency, µM (top dose mostly 28.7 µM), actives largely listed as inhibitors
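Luciferase-expressing P. falciparum in infected erythrocytes (2% hematocrit, 0.1% parasitemia final) in RPMI 1640/0.5% Albumax were exposed to compound for 48 hours at 37 C, 5% CO2; growth read as luminescence.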
AMA1-RON2 inh = AMA1-RON2 (P. falciparum) interaction inhibition. AlphaScreen AMA1-biotinylated RON2 peptide binding. Potency, µM (series often up to 58.2 µM), actives largely listed as inhibitors. actives 0.2% (n = 360,000); note: nearly all actives have a fitted effect of over 45% in size
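AMA1 (3D7) with his tag at 25 nM final met compounds first, then biotinylated RON2 peptide at 25 nM; detection used donor plus acceptor beads, 10 µg/mL apiece, read by AlphaScreen after 30 min at room temperature.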
VACV mCherry inh = vaccinia inhibition (mCherry reporter) | Vaccinia virus mCherry reporter infection, fluorescence | Potency, µM (doses to about 36.5 µM), most hits filed as inhibitors | actives 0.63% (n = 310,000) | AID 720579; calls by dose curve; tested in A549 cells; note: nearly all actives have a fitted effect of over 35% in size
Large screens that a line does not name were inactive. Unless noted, calls come from the whole dose curve; as a rule, active = well fitted curve in the direction sought with a large enough effect; inconclusive = small, poorly fitted or top-dose-only effect, or another doubt; inactive = no such curve, though single readings can be large; an effect the other way counts as inactive or inconclusive.

O=C(Nc1cc(S(=O)(=O)N2CCOCC2)ccc1N1CCOCC1)c1cnccn1	none
CSc1nnc(CCNC(=O)/C=C/c2cccc(F)c2)n1-c1ccc(F)cc1	none (no result: Pf growth 96h, Pf growth 48h, AMA1-RON2 inh)
NCCCn1c(C(=O)c2ccc(Cl)cc2)c2ccc(C(F)(F)F)cc2[n+]1[O-]	Pf growth 96h inconclusive, Pf growth 48h 9.3µM
CCN(Cc1ccncc1)Cc1ccc2c(c1)CN(C(=O)c1ccccc1-n1cccn1)CCO2	none (no result: Pf growth 96h, Pf growth 48h, AMA1-RON2 inh)
CC(C)C(NS(=O)(=O)c1ccc2c(c1)oc(=O)n2C)C(=O)NCCc1ccccc1 (stereo not given)	none (no result: Pf growth 96h, Pf growth 48h, AMA1-RON2 inh)
COc1cc(N/C(N)=N/c2nc(C)cc(C)n2)cc(OC)c1	Pf growth 96h 10.4µM, Pf growth 48h inconclusive (no result: Vaccinia Venus, VACV mCherry inh)
Cc1ccc(-n2nc3c(c2NC(=O)C(C)(C)C)CSC3)c(C)c1	none (no result: Pf growth 96h)
O=C(NC1CCCCC1)c1cccc2c1C(=O)c1ccc(-c3ccc(OC(F)(F)F)cc3)cc1S2(=O)=O	Vaccinia Venus inconclusive, VACV mCherry inh inconclusive (no result: Pf growth 96h, Pf growth 48h)
CC(=O)/C(=N/Nc1ccccc1[N+](=O)[O-])N1CCCc2ccccc21	Pf growth 96h inconclusive, Pf growth 48h inconclusive, AMA1-RON2 inh 8.9µM
CCOc1ccccc1NC(=O)CSc1cc(=O)n(CC)c2ccccc12	none (no result: Pf growth 96h, Pf growth 48h, AMA1-RON2 inh)
COc1ccc2[nH]cc(C(=O)CN3CCN(C/C=C/c4ccccc4)CC3)c2c1	Pf growth 96h 10.4µM, Pf growth 48h 11.7µM (no result: Vaccinia Venus, AMA1-RON2 inh, VACV mCherry inh)
COc1cccc(CNC(=O)C2CCN(C(=O)N3CCOc4ccc(Cl)cc43)CC2)c1OC	none (no result: Pf growth 96h, Pf growth 48h, AMA1-RON2 inh)
COc1ccc(C(CC(=O)O)NC(=O)Cc2ccccc2)cc1OC (stereo not given)	Pf growth 96h inconclusive
CC(C)OCCCNC(=O)c1c(N)n(CC2CCCO2)c2nc3ccccc3nc12 (stereo not given)	Pf growth 96h inconclusive, Pf growth 48h 3.29µM
COc1ccc(NS(=O)(=O)c2ccc3c(c2)NC(=O)CCS3)cc1Cl	Pf growth 96h 5.86µM (no result: Vaccinia Venus, VACV mCherry inh)
CCOC(=O)c1c(C)c(C(=O)Nc2ccccc2)c(C)n1CC	Pf growth 96h 4.7µM, Pf growth 48h inconclusive
O=C(COCc1cc(-c2ccc(F)cc2)on1)Nc1cc(Cl)ccc1O	none (no result: Pf growth 96h, Pf growth 48h, AMA1-RON2 inh)
CCOC(=O)c1ccc(Nc2nc(=O)c3cccnc3s2)cc1	VACV mCherry inh 10µM
OC[C@@H]1CCC[C@@H](n2cnc3c(=S)nc[nH]c32)O1	none (no result: Pf growth 96h, Pf growth 48h, AMA1-RON2 inh)
CCN(c1ccccc1)S(=O)(=O)c1ccc(Cl)c(NC(=O)COC(=O)C2CC2C)c1 (stereo not given)	none
CCc1ccc(S(=O)(=O)c2nnn3c2nc(Nc2ccc(C)c(Cl)c2)c2sccc23)cc1	none (no result: Pf growth 96h, Pf growth 48h, AMA1-RON2 inh)
Cc1ccccc1-n1c2nc(=O)n(C)c(=O)c-2cc2ccccc21	none
Cc1ccc(S(=O)(=O)N2CCCCC2)cc1NC(=O)Cc1c[nH]c2ccccc12	Pf growth 96h 5.22µM, Pf growth 48h inconclusive
Cc1ccccc1C(=O)N1CCc2c([nH]c3ccccc23)C1C(F)(F)F (stereo not given)	Pf growth 96h inconclusive, Pf growth 48h 11.7µM
Cc1csc(N(C(=O)c2cccc(S(=O)(=O)N(C)C)c2)c2ccccc2)n1	Pf growth 96h 8.28µM
COc1ccc(-c2ccnc(-n3ncc(C(=O)NC(C)(C)CO)c3C3CC3)n2)cc1F	none (no result: Pf growth 96h, Pf growth 48h, AMA1-RON2 inh)
COc1ccc(N(C(=O)COc2ccc(Br)cc2)S(=O)(=O)c2ccc(C)cc2)cc1	none (no result: Pf growth 96h, Pf growth 48h, AMA1-RON2 inh)
COc1ccc(Br)cc1CNC(=O)C(C)n1nc(C)n2c(cc3occc32)c1=O (stereo not given)	none (no result: Pf growth 96h, Pf growth 48h, AMA1-RON2 inh)
COc1ccc(NC(=O)c2cc(S(=O)(=O)N3CCCC(C)C3)cn2C)c(OC)c1 (stereo not given)	none (no result: Pf growth 96h, Pf growth 48h, AMA1-RON2 inh)
C/C(=N\Nc1nc(C)cc(-c2ccccc2)n1)c1ccc(F)cc1	Pf growth 48h inconclusive (no result: Vaccinia Venus, VACV mCherry inh)
CCOc1ccc(CNC(=O)CCC(=O)N2CC(C)Sc3ccccc32)cc1 (stereo not given)	none (no result: Pf growth 96h, Pf growth 48h, AMA1-RON2 inh)
COc1cc(CNc2cccc(C(=O)O)c2)cc(Br)c1OCC(=O)NC(C)(C)C	Pf growth 96h 12µM
COc1ccc(C)cc1S(=O)(=O)N(CC(=O)Nc1cc([N+](=O)[O-])ccc1C)c1ccc(C)c(C)c1	Pf growth 96h inconclusive, Pf growth 48h 10.4µM
Cc1ccc(C(OCC(O)CN2CCCCC2CO)c2ccccc2)cc1 (stereo not given)	Pf growth 96h 1.65µM, Pf growth 48h inconclusive (no result: Vaccinia Venus, VACV mCherry inh)
